Compound activity deposited in PubChem by several laboratories.
Calpain2 inh – inhibitors of pig calpain II, primary screen, biochemical, fluorogenic peptide substrate, 1536-well; purified calpain II, 30 min; inhibition, % at 16 µM; hit rate 0.37% among 220,000;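 active means inhibition above about 50%, limit read from the data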
Lmaj promast – Leishmania major promastigote growth inhibition, primary screen; inhibition, % at 10 µM; Leishmania major promastigotes, resazurin fluorescence viability; hit rate 9% among 200,000; AID 1063, 2008; in the data active means inhibition above about 50%;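 further: promastigotes grown with compound for 44 hours at 28 °C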
WT yeast gro inh – growth inhibition of WT strain, primary screen, mitochondrial fusion inhibitor project, WT and mutant strains, chemical genetic; inhibition, % at 10 µM; AID 1362, 2008; hit rate 2.1% among 190,000; mitochondrial fusion phenotypic screen; in the data active means inhibition above about 58%; tested in S. cerevisiae
ROMK mod – ROMK potassium channel modulators, primary screen, cell-based, thallium flux, MLSMR library. Tet-inducible ROMK, thallium flux fluorescence; actives lie on both sides. B-score at 10 µM. hit rate 2% among 130,000. AID 1918, 2009;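 active means signal ratio slope over the read window, or its plate-corrected B-score, at least 3 SD from the plate mean, either direction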;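 further: B-score of the F/F0 ratio slope over 7 to 12 s after thallium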
Target sequence (P48048 whole entry, looked up): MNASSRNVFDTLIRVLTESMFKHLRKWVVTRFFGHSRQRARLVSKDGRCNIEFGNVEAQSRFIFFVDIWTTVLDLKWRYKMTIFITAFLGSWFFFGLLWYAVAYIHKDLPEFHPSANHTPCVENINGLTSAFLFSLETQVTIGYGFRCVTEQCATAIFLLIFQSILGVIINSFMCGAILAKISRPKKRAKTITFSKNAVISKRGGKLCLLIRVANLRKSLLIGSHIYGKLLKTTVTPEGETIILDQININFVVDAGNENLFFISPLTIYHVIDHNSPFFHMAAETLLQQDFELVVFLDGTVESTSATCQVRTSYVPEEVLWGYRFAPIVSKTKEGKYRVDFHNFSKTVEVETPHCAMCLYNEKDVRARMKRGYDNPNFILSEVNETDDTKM
Cl transport mod – KCC2 cotransporter modulators, thallium flux, primary screen, cell-based, HEK293 KCC2, FluoZin-2 fluorescence, MLSMR | Solute carrier family 12 member 5 (Homo sapiens), Q9H2X9 | KCC2 cells, thallium flux FluoZin-2 fluorescence | B-score of Tl+ flux slope (higher = more flux/activation; lower = inhibition) at 10 µM | hit rate 2.2% among 190,000;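 active means thallium flux slope and its plate-corrected score both differing from the plate sample mean at a set confidence after two filtering rounds, in either direction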;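 further: slope of fluorescence scaled to starting intensity during 10 to 20 s after thallium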
ROMK hit retest – ROMK channel modulator hit retest, confirmation, cell-based, thallium flux, duplicate, resupplied hits. shares compounds with ROMK mod. fluorescence ratio; stronger effect = lower value. normalized thallium flux (F/F0 slope) at 10 µM. hit rate 54% among 3,000;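 active means Flux at 10 µM at least 3 SD below or above vehicle control mean in one or both replicates; inconclusive means no clear call, values can overlap the other calls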
Large screens that a line does not name were inactive (follow-up assays come after a bar, where shown). An excerpt weighted towards active compounds, which were near 12% of everything screened.

Cc1[nH]n(-c2ccccc2)c(=O)c1C=Nc1cnc2ccccc2c1	none
O=C(O)Cc1csc(-c2ccc(F)cc2)n1	ROMK mod 3 | ROMK hit retest inconclusive
CC(NC(=O)COC(=O)C1CSC2(C)CCC(=O)N12)C12CC3CC(CC(C3)C1)C2 (centres undefined)	none
Cc1ccc(SCCC(=O)OCC(=O)NCC2CCCCC2)cc1	ROMK mod 3 | ROMK hit retest inactive
COC(=O)C1C(O)=CC(=O)CC1C (centres undefined)	none
Cc1nc2c(C(=O)NCc3ccco3)cnn2c(C)c1Cc1ccc(F)cc1Cl	none (no result: ROMK mod) | ROMK hit retest inactive
O=C(/C=C/c1ccco1)Nc1ccc2nc3n(c(=O)c2c1)CCCC3	none
O=C(Nc1cccc(-c2nnc(-c3ccccc3)o2)c1)c1ccc(Br)o1	none (no result: Cl transport mod) | ROMK hit retest 0.065
Cc1onc(-c2c(Cl)cccc2Cl)c1-c1nc2cc(Cl)ccc2c(=O)o1	none (no result: Lmaj promast, WT yeast gro inh, ROMK mod)
Cc1ccc(S(=O)(=O)CC(=O)c2ccc([N+](=O)[O-])cc2)cc1	none (no result: Lmaj promast, WT yeast gro inh, ROMK mod) | ROMK hit retest inactive
Cc1ccc(NC(=O)CNC2CCS(=O)(=O)C2)cc1C (centres undefined)	none
CN(C)NC(=O)c1ccsc1NC(=O)c1ccc(S(=O)(=O)N(C)C)cc1	none (no result: ROMK mod)
c1ccc(CSc2nnc(-c3cccnc3)o2)cc1	none (no result: ROMK mod)
Cc1ccc(N=Nc2c(C)[nH][nH]c2=O)c(C)c1	ROMK mod 1.3 | ROMK hit retest inactive
Cc1ccc2c(c1)C(=O)CC(O)(C(F)F)O2 (centres undefined)	none (no result: Lmaj promast, WT yeast gro inh, ROMK mod) | ROMK hit retest inactive
CCN(CC)c1ccc(/C=N/NC(=O)c2cnccn2)cc1	ROMK mod 3.7 | ROMK hit retest 0.103
O=C(C[n+]1cccc(CNC(=O)c2ccc(OC(F)F)cc2)c1)Nc1ccc(SC(F)F)cc1	ROMK mod -4.03 | ROMK hit retest inactive
O=C(CN1CCN(Cc2ccccc2)CC1)Nc1ccccc1-c1ccccc1	ROMK mod -3.7 | ROMK hit retest inconclusive
COc1ccc(-c2nc(CN3CCN(c4ncnc5ccccc45)CC3)c(C)o2)c(OC)c1	ROMK mod -2.7 | ROMK hit retest 0.065
Cn1cc(CN2CCN(c3ccccc3)CC2)c2ccccc21	ROMK mod -5.18 | ROMK hit retest 0.0562
CC(C)C(O)C1CCN(Cc2nc(-c3cccs3)no2)CC1 (centres undefined)	none
Cc1ccc(-c2nc3ccc(C(=O)O)cc3nc2-c2ccc(C)cc2)cc1	none (no result: ROMK mod)
O=C(NC1CCN(Cc2ccccc2)CC1)C1CCN(S(=O)(=O)c2cccc3cccnc23)CC1	none (no result: Calpain2 inh, ROMK mod)
CCOC(=O)/C(=C\c1cccnc1)C(=O)c1cc(C(C)=O)c(Nc2ccccc2)s1	Lmaj promast 100.2, WT yeast gro inh 83.6, ROMK mod -2.99 | ROMK hit retest 0.0505
O=c1[nH]c(=O)n(Cc2ccco2)c2c1C(C(F)(F)F)(C(F)(F)F)N=C(CCc1ccccc1)N2	none (no result: ROMK mod, Cl transport mod) | ROMK hit retest 0.063
CCCCN(C)CCNC(=O)C(=O)c1c(C)[nH]c2ccccc12	none
CSc1ccccc1Nc1ncnc(N)n1	none (no result: Lmaj promast, WT yeast gro inh, ROMK mod)
COc1ccc(C(C)=O)cc1CN1C(=O)NC2(CCCCC2)C1=O	ROMK mod 2 | ROMK hit retest inactive
COC(=O)c1cnc(SCc2ccc(C)cc2)n1C	none (no result: Cl transport mod)
COc1ccc(C(=O)COC(=O)C(CCSC)NS(=O)(=O)c2ccc(Cl)cc2)cc1 (centres undefined)	none
COc1cc(C(=O)Nc2ccc(OCC(=O)O)cc2)cc(OC)c1OC	none (no result: ROMK mod)
CC(=Nc1ccc(C)cc1)c1sc2ccccc2c1O	none (no result: ROMK mod)
O=C(O)[C@H](Cc1ccccc1)NC(=O)N1CCN(c2ccc(F)cc2)CC1	none (no result: Lmaj promast, WT yeast gro inh, ROMK mod)
O=C(c1cccc([N+](=O)[O-])c1)c1ccccn1	none (no result: Lmaj promast, WT yeast gro inh, ROMK mod) | ROMK hit retest inconclusive
O=C(/C=C\c1cccs1)c1c(O)ccc2ccc(=O)oc12	ROMK mod -5.02 | ROMK hit retest 0.0496
O=c1c2ccccc2c(C=NC2CCS(=O)(=O)C2)c(O)n1-c1ccccc1 (centres undefined)	none
Cc1nc2cc(Nc3ccncc3)ccc2s1	none
CCCC(c1nnnn1C(C)(C)CC)N(CCCO)Cc1cc2cc(C)cc(C)c2[nH]c1=O (centres undefined)	ROMK mod -3.7 (no result: Cl transport mod) | ROMK hit retest 0.055
COc1ncnc2c1NC1=C(S2)C(=NCCC(=O)O)CC(C)(C)C1	none (no result: ROMK mod) | ROMK hit retest 0.05
Cc1ccc(NS(=O)(=O)c2cccc(C(=O)Nc3c(C)n(C)n(-c4ccccc4)c3=O)c2)cc1	none (no result: Lmaj promast, WT yeast gro inh, ROMK mod, Cl transport mod)
O=C1c2oc3ccc(F)cc3c(=O)c2C(c2cccc(O)c2)N1CCCN1CCOCC1 (centres undefined)	ROMK mod -2.3 | ROMK hit retest inactive
O=S(=O)(Nc1nc2ccccc2s1)c1ccc(Br)s1	ROMK mod -3.18 | ROMK hit retest 0.0525
Cc1ccc(OCCCC(=O)NC(C)c2ccccc2)cc1 (centres undefined)	ROMK mod 3.2 (no result: Cl transport mod) | ROMK hit retest inactive
Cc1nnc(NC(=O)CSc2nccn2-c2ccc(F)cc2)s1	none
CCCCCc1cc(=O)oc2c(C(CCN3CCCC3)c3ccc(N(C)C)cc3)c(OC)cc(OC)c12 (centres undefined)	none (no result: Lmaj promast, WT yeast gro inh, ROMK mod) | ROMK hit retest inconclusive
COC(=O)c1cc2sccc2n1CC(=O)N1CCCc2ccccc21	none (no result: Cl transport mod)
O=C(COc1ccc(Oc2ccccc2)cc1)NCc1cn2ccccc2n1	ROMK mod 2.88 | ROMK hit retest inactive
CCC(c1nnnn1C(C)(C)CC)N(CCN1CCOCC1)Cc1cc2cc(C)ccc2[nH]c1=O (centres undefined)	ROMK mod -4.8 | ROMK hit retest inconclusive
Cc1ccc(C(=O)NC(C)C(c2cccs2)N2CCCC2)s1 (centres undefined)	ROMK mod -3.56 | ROMK hit retest inactive
Cc1ccc(-n2c(C)c([N+](=O)[O-])c3ccc(O)c(CN(C)C)c32)cc1	ROMK mod -5.31 (no result: Cl transport mod) | ROMK hit retest 0.0485
O=c1c(Cl)c(O)c2cccc3c4ccccc4n1c23	none | ROMK hit retest inactive
CCCC(=O)N1CCN(c2nc(CC(C)C)c3c(c2C#N)CCC3)CC1	ROMK mod -4.25 (no result: Cl transport mod) | ROMK hit retest 0.0656
CN(C)C(=O)CSc1nnc(-c2ccncc2)n1Cc1ccco1	none
CC(=Nc1cccc(O)c1)c1sc2ccccc2c1O	ROMK mod -2.4 (no result: Cl transport mod) | ROMK hit retest 0.058
S=C(NCc1ccncc1)NC1CCCCC1	none (no result: ROMK mod)
